The supplement of paper PMC11732987, “Enantioselective OTUD7B fragment discovery through chemoproteomics screening and high-throughput optimisation” (Communications Chemistry, 2025)
Unmarked numbers belong to inactive results.

Assays:
Assay in all cases: log2 ratio of Biotin-Ahx-Ub-VS probe labelling (fragment/DMSO); higher = less target engagement (more negative = stronger competition), active = hit call of the paper (q ≤ 0.05, log2 ratio ≤ -1)
Conditions in all cases: compound concentration: 200 uM; treatment time: 3 h
[1] = biological target: T1, ALG13 (UniProt Q9NP73)
T1 sequence (whole entry): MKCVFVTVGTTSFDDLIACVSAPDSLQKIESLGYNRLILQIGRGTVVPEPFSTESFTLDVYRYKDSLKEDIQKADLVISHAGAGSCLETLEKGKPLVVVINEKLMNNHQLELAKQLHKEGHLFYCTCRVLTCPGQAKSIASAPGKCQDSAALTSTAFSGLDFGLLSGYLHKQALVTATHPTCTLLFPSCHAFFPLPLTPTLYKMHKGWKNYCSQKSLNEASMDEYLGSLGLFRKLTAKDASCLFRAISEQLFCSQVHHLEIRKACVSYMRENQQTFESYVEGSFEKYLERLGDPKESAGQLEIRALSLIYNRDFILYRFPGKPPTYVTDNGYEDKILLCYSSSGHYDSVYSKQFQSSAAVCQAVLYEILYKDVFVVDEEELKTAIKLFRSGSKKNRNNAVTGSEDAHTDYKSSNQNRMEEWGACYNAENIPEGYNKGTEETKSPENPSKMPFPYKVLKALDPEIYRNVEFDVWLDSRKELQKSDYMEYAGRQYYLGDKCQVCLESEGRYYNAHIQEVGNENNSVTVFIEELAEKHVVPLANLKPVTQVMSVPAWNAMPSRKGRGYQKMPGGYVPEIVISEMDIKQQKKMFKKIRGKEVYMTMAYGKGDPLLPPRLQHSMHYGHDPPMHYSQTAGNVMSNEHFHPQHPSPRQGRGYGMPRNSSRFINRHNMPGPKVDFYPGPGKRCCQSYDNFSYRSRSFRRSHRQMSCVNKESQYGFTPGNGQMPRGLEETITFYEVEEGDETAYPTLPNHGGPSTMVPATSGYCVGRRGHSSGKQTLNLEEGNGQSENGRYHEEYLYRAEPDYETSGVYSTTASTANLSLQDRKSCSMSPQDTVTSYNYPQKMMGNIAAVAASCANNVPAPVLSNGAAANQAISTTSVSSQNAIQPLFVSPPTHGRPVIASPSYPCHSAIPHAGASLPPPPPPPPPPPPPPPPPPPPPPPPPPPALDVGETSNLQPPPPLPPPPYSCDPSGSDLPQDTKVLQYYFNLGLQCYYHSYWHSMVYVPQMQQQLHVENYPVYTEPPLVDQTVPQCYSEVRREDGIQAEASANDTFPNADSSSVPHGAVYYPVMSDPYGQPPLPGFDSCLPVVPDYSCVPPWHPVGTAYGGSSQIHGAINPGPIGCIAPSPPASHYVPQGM
Method in brief: (§1)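 HEK293T lysate (495 µg per sample, in Tris/CHAPS/IGEPAL buffer with protease inhibitors) was exposed in triplicate for 3 h to fragment at 200 µM or to vehicle, then to Biotin-Ahx-Ub-VS at 0.5 µM final for 1 h. Labelled DUBs were enriched on NeutrAvidin, digested with LysC and trypsin, and analysed by diaPASEF LC-MS/MS. Spectronaut label-free quantities were normalised to the global median, and values are average log2 ratios of fragment over vehicle from an unpaired t-test. Only proteins with ≥2 unique peptides were used.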

[2] = biological target: ATXN3 (UniProt P54252)
ATXN3, sequence (P54252 whole entry): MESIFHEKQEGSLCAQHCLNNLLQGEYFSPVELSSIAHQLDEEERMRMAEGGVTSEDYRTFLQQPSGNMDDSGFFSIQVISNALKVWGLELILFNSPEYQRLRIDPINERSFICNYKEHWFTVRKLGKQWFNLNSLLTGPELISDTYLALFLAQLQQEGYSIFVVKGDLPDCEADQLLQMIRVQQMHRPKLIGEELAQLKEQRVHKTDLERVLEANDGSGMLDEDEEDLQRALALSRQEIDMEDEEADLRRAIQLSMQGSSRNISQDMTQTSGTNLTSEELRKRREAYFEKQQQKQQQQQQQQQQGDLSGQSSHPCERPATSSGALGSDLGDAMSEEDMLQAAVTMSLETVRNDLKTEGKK
Method in brief: as §1

[3] = biological target: T2, BAP1 (UniProt Q92560)
T2 sequence (whole entry): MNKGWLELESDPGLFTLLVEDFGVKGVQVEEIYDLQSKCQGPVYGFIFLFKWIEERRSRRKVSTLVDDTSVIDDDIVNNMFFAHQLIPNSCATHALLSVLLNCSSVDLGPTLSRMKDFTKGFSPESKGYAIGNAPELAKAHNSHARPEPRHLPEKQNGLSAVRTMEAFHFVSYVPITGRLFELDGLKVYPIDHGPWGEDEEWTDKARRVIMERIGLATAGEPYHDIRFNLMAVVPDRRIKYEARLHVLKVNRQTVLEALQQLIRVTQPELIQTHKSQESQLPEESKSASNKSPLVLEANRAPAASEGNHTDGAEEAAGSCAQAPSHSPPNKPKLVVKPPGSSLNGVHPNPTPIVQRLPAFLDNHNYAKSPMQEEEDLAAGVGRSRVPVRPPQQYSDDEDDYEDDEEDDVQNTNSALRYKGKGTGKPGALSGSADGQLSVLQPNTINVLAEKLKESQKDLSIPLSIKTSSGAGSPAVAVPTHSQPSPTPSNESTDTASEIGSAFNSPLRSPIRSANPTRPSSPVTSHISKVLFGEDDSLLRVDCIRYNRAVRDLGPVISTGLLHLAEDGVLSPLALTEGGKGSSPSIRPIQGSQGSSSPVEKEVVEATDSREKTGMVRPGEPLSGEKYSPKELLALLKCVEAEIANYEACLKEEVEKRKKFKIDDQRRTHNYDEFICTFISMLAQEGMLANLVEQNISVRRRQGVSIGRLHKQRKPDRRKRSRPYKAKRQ
Method in brief: as §1

[4] = biological target: EIF3F (UniProt O00303)
EIF3F, sequence (O00303 whole entry): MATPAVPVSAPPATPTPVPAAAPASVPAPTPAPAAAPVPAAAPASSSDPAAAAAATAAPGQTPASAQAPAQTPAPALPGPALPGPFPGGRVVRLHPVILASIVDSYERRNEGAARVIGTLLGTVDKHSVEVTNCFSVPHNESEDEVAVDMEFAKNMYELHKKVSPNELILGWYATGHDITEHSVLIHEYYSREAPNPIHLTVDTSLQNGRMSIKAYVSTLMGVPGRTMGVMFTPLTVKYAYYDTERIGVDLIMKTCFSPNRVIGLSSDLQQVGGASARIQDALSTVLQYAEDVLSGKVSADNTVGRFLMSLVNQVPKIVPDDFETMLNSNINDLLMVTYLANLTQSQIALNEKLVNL
Method in brief: as §1

[5] = biological target: EIF3H (UniProt O15372)
EIF3H, sequence (O15372 whole entry): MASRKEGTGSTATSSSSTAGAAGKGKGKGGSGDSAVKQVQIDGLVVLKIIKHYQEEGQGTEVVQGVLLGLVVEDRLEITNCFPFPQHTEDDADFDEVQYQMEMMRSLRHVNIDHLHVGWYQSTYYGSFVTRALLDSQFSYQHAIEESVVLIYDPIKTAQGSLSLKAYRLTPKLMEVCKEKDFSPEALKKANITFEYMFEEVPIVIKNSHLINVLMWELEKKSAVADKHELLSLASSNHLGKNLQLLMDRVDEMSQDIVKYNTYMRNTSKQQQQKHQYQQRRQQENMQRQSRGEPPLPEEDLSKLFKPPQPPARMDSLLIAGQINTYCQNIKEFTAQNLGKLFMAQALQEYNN
Method in brief: as §1

[6] = biological target: T3, FAM105A (UniProt Q9NUU6)
T3 sequence (whole entry): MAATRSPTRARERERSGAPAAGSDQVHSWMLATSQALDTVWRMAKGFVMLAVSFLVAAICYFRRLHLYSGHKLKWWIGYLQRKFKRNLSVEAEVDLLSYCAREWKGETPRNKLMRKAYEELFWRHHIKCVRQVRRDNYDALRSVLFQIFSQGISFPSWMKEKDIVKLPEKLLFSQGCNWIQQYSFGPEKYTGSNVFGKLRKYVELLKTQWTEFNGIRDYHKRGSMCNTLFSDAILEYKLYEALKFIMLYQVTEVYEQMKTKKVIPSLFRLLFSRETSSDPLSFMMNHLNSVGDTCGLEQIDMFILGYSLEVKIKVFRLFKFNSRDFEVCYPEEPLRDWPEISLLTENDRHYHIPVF
Method in brief: as §1

[7] = biological target: OTUB1 (UniProt Q96FW1)
OTUB1, sequence (Q96FW1 whole entry): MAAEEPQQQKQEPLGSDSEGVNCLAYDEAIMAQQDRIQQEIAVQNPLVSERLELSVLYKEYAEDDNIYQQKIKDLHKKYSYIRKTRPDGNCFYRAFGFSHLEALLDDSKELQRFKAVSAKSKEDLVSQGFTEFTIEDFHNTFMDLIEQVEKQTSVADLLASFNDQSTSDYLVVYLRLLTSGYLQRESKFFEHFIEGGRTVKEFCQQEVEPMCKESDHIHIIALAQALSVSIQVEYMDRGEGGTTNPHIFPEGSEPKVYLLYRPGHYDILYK
Method in brief: as §1

[8] = biological target: T4, OTUD4 (UniProt Q01804)
T4 sequence (whole entry): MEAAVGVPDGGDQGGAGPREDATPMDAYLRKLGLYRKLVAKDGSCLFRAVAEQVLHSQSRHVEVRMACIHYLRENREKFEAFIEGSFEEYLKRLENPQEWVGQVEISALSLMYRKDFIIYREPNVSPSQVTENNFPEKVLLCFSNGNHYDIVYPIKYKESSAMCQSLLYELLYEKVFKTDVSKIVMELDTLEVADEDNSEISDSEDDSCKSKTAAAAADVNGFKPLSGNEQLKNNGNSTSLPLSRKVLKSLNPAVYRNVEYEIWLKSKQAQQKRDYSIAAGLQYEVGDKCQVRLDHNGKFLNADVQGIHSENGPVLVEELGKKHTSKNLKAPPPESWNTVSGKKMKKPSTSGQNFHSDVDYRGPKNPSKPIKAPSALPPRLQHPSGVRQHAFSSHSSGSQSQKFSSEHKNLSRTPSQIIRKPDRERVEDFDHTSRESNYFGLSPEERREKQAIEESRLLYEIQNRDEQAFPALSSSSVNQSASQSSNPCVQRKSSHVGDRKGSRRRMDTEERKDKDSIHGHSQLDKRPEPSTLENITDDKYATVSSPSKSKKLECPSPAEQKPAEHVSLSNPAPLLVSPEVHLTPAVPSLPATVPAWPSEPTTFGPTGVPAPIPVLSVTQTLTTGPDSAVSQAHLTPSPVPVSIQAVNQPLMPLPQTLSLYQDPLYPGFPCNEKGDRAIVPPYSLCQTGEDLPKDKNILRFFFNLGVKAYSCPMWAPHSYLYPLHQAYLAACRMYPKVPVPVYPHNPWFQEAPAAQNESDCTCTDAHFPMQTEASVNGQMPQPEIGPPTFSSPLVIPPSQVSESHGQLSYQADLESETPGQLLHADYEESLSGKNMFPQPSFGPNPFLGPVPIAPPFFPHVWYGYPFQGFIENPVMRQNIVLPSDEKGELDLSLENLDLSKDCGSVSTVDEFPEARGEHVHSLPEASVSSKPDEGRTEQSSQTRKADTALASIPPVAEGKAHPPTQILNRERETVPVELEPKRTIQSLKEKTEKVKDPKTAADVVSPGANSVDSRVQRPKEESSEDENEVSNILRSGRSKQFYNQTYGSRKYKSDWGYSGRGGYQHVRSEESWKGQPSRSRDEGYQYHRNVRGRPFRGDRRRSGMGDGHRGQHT
Method in brief: as §1

[9] = biological target: T5, OTUD5 (UniProt Q96G74)
T5 sequence (whole entry): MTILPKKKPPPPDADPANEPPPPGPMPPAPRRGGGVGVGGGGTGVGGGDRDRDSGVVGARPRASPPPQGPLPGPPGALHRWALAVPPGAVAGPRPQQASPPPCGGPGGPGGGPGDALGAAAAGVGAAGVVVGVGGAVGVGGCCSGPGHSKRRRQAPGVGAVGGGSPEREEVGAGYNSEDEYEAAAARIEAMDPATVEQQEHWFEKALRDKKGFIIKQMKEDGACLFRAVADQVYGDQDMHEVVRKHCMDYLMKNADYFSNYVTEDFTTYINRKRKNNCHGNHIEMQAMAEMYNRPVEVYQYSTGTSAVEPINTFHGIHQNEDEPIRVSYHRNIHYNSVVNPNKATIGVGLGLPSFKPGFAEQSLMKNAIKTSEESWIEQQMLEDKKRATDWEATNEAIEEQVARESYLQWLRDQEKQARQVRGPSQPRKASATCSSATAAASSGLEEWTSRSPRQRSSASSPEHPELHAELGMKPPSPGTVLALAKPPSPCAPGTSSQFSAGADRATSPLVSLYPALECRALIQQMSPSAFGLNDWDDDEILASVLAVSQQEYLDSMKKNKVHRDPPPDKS
Method in brief: as §1

Which results are given for `Cl.Cn1ncc2c1CC(NC(=O)CCl)CC2` (centres undefined)?
log2 ratio of Biotin-Ahx-Ub-VS probe labelling [1]: 0.027; log2 ratio of Biotin-Ahx-Ub-VS probe labelling [2]: -0.0274; log2 ratio of Biotin-Ahx-Ub-VS probe labelling [3]: -1.1 (active); log2 ratio of Biotin-Ahx-Ub-VS probe labelling [4]: -0.121; log2 ratio of Biotin-Ahx-Ub-VS probe labelling [5]: -0.266; log2 ratio of Biotin-Ahx-Ub-VS probe labelling [6]: 0.307; log2 ratio of Biotin-Ahx-Ub-VS probe labelling [7]: -0.112; log2 ratio of Biotin-Ahx-Ub-VS probe labelling [8]: -0.464; log2 ratio of Biotin-Ahx-Ub-VS probe labelling [9]: 0.000518
